Compounds with a hit are over-represented: about 4.8% of the library has one in this group of screens.
ATXN2 expr inh: inhibitors of ATXN2 expression. HEK-293 ATXN2-luciferase reporter, luminescence, 24 h. Potency, µM (series often up to 57 µM), for the others: top-dose activity change, negative = inhibition, hits mostly inhibitors. AID 1745845. 360,000 compounds, 0.72% hits; note: potency is the fitted concentration of half-maximal effect; % is set by controls: 0 for no effect and ±100 for the full control effect; nearly all actives have a fitted effect of over 55% in size
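ATXN2-luciferase reporter cells (luciferase flanked by upstream and downstream ATXN2 gene portions) were treated 24 h at 37 °C with compounds at up to 57 uM. SteadyGlo luminescence gave expression; GF-AFC fluorescence gave viability.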
ATXN viability: reduces viability in counter-screen for ATXN expression inhibitors; AID 651635; S2 cells (HEK-293 line with an ATXN2-luciferase reporter) viability, CellTiter-Fluor protease fluorescence, 24 h; 400,000 compounds, 0.49% hits; Potency, µM (titrated, usually from 56.7 µM), usual class: cytotoxic; note: potency is the fitted concentration of half-maximal effect; nearly all actives have a fitted effect of over 40% in size
DRD3 antagonist: blocks the human D3 dopamine receptor | P35462 | D3R cells, DiscoveRx beta-arrestin luminescence, antagonist mode; active compounds read low | AID 652054 | max response, negative = inhibition, % | 360,000 compounds, 2.5% hits; in the data active = max response below about -50%; inconclusive = no clear call, values can overlap the other calls; note: % is set by controls: 0 for no effect and ±100 for the full control effect
Target sequence (P35462 whole entry, looked up): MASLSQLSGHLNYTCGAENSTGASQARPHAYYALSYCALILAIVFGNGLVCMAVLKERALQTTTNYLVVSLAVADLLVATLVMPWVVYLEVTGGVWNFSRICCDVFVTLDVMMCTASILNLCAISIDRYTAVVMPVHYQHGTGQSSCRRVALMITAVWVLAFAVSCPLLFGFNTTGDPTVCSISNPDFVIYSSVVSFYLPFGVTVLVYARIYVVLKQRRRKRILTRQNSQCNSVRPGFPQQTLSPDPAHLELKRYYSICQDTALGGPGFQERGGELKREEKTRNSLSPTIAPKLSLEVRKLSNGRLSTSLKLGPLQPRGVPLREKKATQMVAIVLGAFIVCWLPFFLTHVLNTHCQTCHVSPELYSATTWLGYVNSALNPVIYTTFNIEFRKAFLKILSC
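Cells plated overnight at 1500 cells/well, then exposed to library compounds with dopamine controls for 90 minutes at 37 degrees C. DiscoveRx reagent added for 30–60 minutes at room temperature; luminescence read, quantitative HTS format.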
TGFb inhibitor: blocks TGF-b signaling. 410,000 compounds, 1.2% hits. Potency, µM (top dose mostly 46.1 µM), inactives show at the top dose activity, negative = inhibition, usual class: inhibitors. HepG2 CAGA-GFP TGF-b/SMAD3 reporter, GFP fluorescence, 18 h; TGF-beta stimulated, 500 pg/mL final; note: potency is the fitted concentration of half-maximal effect; % is set by controls: 0 for no effect and ±100 for the full control effect; nearly all actives have a fitted effect of over 65% in size
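Using HEPG2 CAGA-GFP reporter cells at 1000 cells/well, we pinned test compounds, stimulated with recombinant TGF-beta (500 pg/mL final) and measured total well GFP after 18 h.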
HepG2 tox-1: HepG2 cytotoxicity, counter-screen for TGF-b inhibitors. HepG2 CAGA-GFP viability, ATP luminescence, 18 h. Potency, µM (highest dose often 46.1 µM), for the others: top-dose activity change, negative = cytotoxicity, hits mostly cytotoxic. 410,000 compounds, 0.76% hits. AID 588856; note: potency is the fitted concentration of half-maximal effect
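CellTiter-Glo luminescence gave cytotoxicity after 18 hours at 37 degrees C. The cells were HepG2 CAGA-GFP in 1% FBS DMEM, stimulated with 500 pg/mL TGF-beta after compound addition. %Activity was normalised to no-cell wells (complete cell-killing) and DMSO (no toxicity), and curves were fitted and classified.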
D3 ag: activates the human D3 dopamine receptor. P35462. D3R DiscoveRx beta-arrestin cells, luminescence, 90 min. max activation, %. 410,000 compounds, 0.58% hits. AID 652048; in the data active = max activation above about 30%; note: 0% is about no effect
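Agonist-mode cell screen: cells plated at 1500/well and incubated overnight at 37 °C, then exposed to library compounds for 90 min at 37 °C. Detection reagent was added for 30–60 min at room temperature, and luminescence was read.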
TGFb confirm: TGF-b pathway inhibition, cherry-pick retest. shares compounds with TGFb inhibitor. HepG2 CAGA-GFP TGF-b reporter, GFP fluorescence, 18 h; cells stimulated with TGF-beta, 500 pg/mL. Potency, µM (titrated, usually from 46.1 µM), for inactives: at the highest dose activity, negative = inhibition, usual class: inhibitors. 1,600 compounds, 63% hits. AID 720534; note: potency is the fitted concentration of half-maximal effect; % is set by controls: 0 for no effect and ±100 for the full control effect; nearly all actives have a fitted effect of over 65% in size
HepG2 tox-2: HepG2 cytotoxicity, TGF-b inhibitor counterscreen; shares compounds with TGFb inhibitor; HepG2 CAGA-GFP viability, ATP luminescence, 18 h; cells stimulated with TGF-beta, 500 pg/mL; AID 720535; Potency, µM (series often up to 46.1 µM), without a hit: at the top dose activity, negative = cytotoxicity, actives largely listed as inhibitors; 1,600 compounds, 27% hits; note: potency is the fitted concentration of half-maximal effect; % is set by controls: 0 for no effect and ±100 for the full control effect; nearly all actives have a fitted effect of over 70% in size
CCL64 TGFb inh: orthogonal confirmation of TGF-b inhibitors in CCL64 cells; CCL64 CAGA-GFP reporter, TGF-b stimulated, GFP fluorescence, 18 h; Potency, µM (series often up to 46.1 µM), for the others: at the top dose activity, negative = inhibition, actives largely listed as inhibitors; AID 720536; shares compounds with TGFb inhibitor; 1,600 compounds, 41% hits; note: potency is the fitted concentration of half-maximal effect; nearly all actives have a fitted effect of over 65% in size
COP TGFb inh: validation of TGF-b inhibitors in HepG2 COP promoter reporter. shares compounds with TGFb inhibitor. HepG2 COP-GFP TGF-b reporter, GFP fluorescence, 18 h; cells stimulated by added recombinant TGF-beta. Potency, µM (highest dose often 46.1 µM), inactives show top-dose activity, negative = inhibition, usual class: inhibitors. 1,600 compounds, 3% hits. AID 720537; note: potency is the fitted concentration of half-maximal effect; nearly all actives have a fitted effect of over 70% in size
Starred values were filed as active, the others as inactive; i = inactive; ? = inconclusive; . = no result shown. Unless noted, calls come from the whole dose curve; as a rule, active = well fitted curve in the direction sought with a large enough effect; inconclusive = small, poorly fitted or top-dose-only effect, or another doubt; inactive = no such curve, though single readings can be large; an effect the other way counts as inactive or inconclusive.

SMILES | ATXN2 expr inh | ATXN viability | DRD3 antagonist | TGFb inhibitor | HepG2 tox-1 | D3 ag | TGFb confirm | HepG2 tox-2 | CCL64 TGFb inh | COP TGFb inh
C(=C\c1ccccc1)/CN1CCN(C(CCc2ccccc2)c2nnnn2C2CCCC2)CC1 (configuration not stated) | -29% | ? | -116* | 11µM* | -3% | -17 | 21µM* | ? | ? | 60%
O=C(CC1N=C2c3ccccc3N=C(SCc3ccccc3Cl)N2C1=O)NCc1cccs1 (configuration not stated) | . | . | . | 0% | -15% | -2 | . | . | . | .
CCCN(C(=O)COc1cc(=O)n(CC)c2ccccc12)c1ccc(C(C)C)cc1 | ? | ? | . | ? | -73% | -24 | . | . | . | .
CCN(CC)c1ccc(NS(=O)(=O)c2cc(-c3onc(C)c3C)ccc2OC)c(C)c1 | . | . | . | -30% | -25% | 5 | . | . | . | .
O=C(CCC1N=C2c3ccccc3N=C(SCc3ccc(F)cc3)N2C1=O)NCc1ccc(F)cc1 (configuration not stated) | 11% | i | . | -26% | -31% | -7 | . | . | . | .
CCNC(=O)c1sc(=S)n(-c2ccc(C)cc2)c1N | 3% | i | 22 | -1% | -12% | 3 | . | . | . | .
CC1Sc2ccc(S(=O)(=O)CCC(=O)N3CCN(c4cccc(Cl)c4)CC3)cc2NC1=O (configuration not stated) | ? | i | 26 | 16µM* | -14% | 2 | 18µM* | ? | ? | 26%
CC(C)(C)C(=O)/C(=C/c1ccncc1)n1cncn1 | 16µM* | . | -56* | 4.5µM* | 14µM* | -10 | 18µM* | 13µM* | 5.8µM* | ?
Cc1cc(CNC(=O)c2cnn(-c3ncc4c(n3)-c3ccccc3CC4)c2C2CC2)on1 | . | i | . | . | . | . | . | . | . | .
O=C1N[C@@H](c2ccccc2)COC(=O)[C@@H](Cc2ccc(F)cc2)C/C=C\C[C@@H]1CC(=O)N(CCO)Cc1ccccc1 | 0% | ? | 10 | 13µM* | -4% | -8 | 16µM* | ? | ? | 45%
CCCSS/C(CCO)=C(\C)N(C=O)Cc1cnc(C)nc1N | ? | i | . | . | . | 0 | . | . | . | .
Cc1ccc(Nc2nc(Nc3ccc(Cl)cc3)nc(N3CCOCC3)n2)cc1 | . | . | . | 6% | -28% | . | . | . | . | .
Cc1nn(C)c(C)c1S(=O)(=O)N1CCCC(C(=O)NCCc2ccc(Cl)cc2)C1 (configuration not stated) | -5% | i | 75 | -2% | 3% | 6 | . | . | . | .

Screens (PubChem BioAssay)
